# Assay results from PubChem BioAssay (NCATS).
# Results filed as inconclusive are left out. Where a call stands in place of a potency, no number is given. Calls of active or inactive are those of the source. Calls follow the shape of the full dose curve.
# Experiment: Primary qHTS for Huh7 cytotoxicity: counterscreen for inhibitors of MERS-S pseudotyped particle cell entry (AID 1479147)
# Conditions: cell viability read-out; series mostly up to 57.1 µM; activity change, negative = cytotoxicity: at the top concentration
# Potency is read from the fitted curve at half-maximal effect.
Structure (SMILES),outcome,"activity change, negative = cytotoxicity",Potency
CC(=O)CCCCn1c(=O)c2c(ncn2C)n(C)c1=O,inactive,,
CC(N)C12CC3CC(CC(C3)C1)C2 (centres undefined),,-19.1% (inactive),
C[C@@H](O[C@H]1OCCN(Cc2n[nH]c(=O)[nH]2)[C@H]1c1ccc(F)cc1)c1cc(C(F)(F)F)cc(C(F)(F)F)c1,inactive,,
C=C[C@H]1CN2CC[C@H]1C[C@@H]2[C@@H](O)c1ccnc2ccc(OC)cc12,inactive,,
CC(C)NC[C@@H](O)COc1ccc(CC(N)=O)cc1,,2.67% (inactive),
COc1cc(Nc2c(C#N)cnc3cc(OCCCN4CCN(C)CC4)c(OC)cc23)c(Cl)cc1Cl,,,28.2 µM (active)
CCN(CC)CCOC(=O)C1(C2CCCCC2)CCCCC1,inactive,,
OCCN(CCO)c1nc(N2CCCCC2)c2nc(N(CCO)CCO)nc(N3CCCCC3)c2n1,inactive,,
CS(=O)(=O)CCNCc1ccc(-c2ccc3ncnc(Nc4ccc(OCc5cccc(F)c5)c(Cl)c4)c3c2)o1,,-19.1% (inactive),
OC(CCN1CCCC1)(c1ccccc1)C1CCCCC1 (centres undefined),,0.0792% (inactive),
Cc1onc(-c2ccccc2Cl)c1C(=O)N[C@@H]1C(=O)N2[C@@H]1SC(C)(C)[C@@H]2C(=O)O,inactive,,
COC(=O)Nc1nc2ccc(C(=O)c3ccccc3)cc2[nH]1,,-14.6% (inactive),
COc1cc2nc(N3CCN(C(=O)C4COc5ccccc5O4)CC3)nc(N)c2cc1OC (centres undefined),,-19.7% (inactive),
CC(C)c1c(C(=O)Nc2ccccc2)c(-c2ccccc2)c(-c2ccc(F)cc2)n1CC[C@@H](O)C[C@@H](O)CC(=O)O,,-3.25% (inactive),
CC(=O)O[C@@]12CO[C@@H]1C[C@H](O)[C@@]1(C)C(=O)[C@H](O)C3=C(C)[C@@H](OC(=O)[C@H](O)[C@@H](NC(=O)OC(C)(C)C)c4ccccc4)C[C@@](O)([C@@H](OC(=O)c4ccccc4)[C@H]21)C3(C)C,inactive,,
CCOc1ccccc1OCCN[C@H](C)Cc1ccc(OC)c(S(N)(=O)=O)c1,inactive,,
COC(=O)CCc1ccc(OCC(O)CNC(C)C)cc1 (centres undefined),inactive,,
COc1ccccc1OCCNCC(O)COc1cccc2[nH]c3ccccc3c12 (centres undefined),,-26.4% (inactive),
NC(=O)N1c2ccccc2CC(=O)c2ccccc21,inactive,,
CC(CN1c2ccccc2Sc2ccccc21)N(C)C (centres undefined),,-24.3% (inactive),

Structure (SMILES),outcome,"activity change, negative = cytotoxicity",Potency
N=C(N)c1ccc(OCCCCCOc2ccc(C(=N)N)cc2)cc1,,1.04% (inactive),
CC[C@H](C)C(=O)O[C@H]1C[C@@H](C)C=C2C=C[C@H](C)[C@H](CC[C@@H]3C[C@@H](O)CC(=O)O3)[C@H]21,inactive,,
C[C@]12CC[C@@H]3c4ccc(O)cc4C[C@@H](CCCCCCCCCS(=O)CCCC(F)(F)C(F)(F)F)[C@H]3[C@@H]1CC[C@@H]2O (some centres undefined),,-5.07% (inactive),
CC(C)C1CCC(C(=O)N[C@H](Cc2ccccc2)C(=O)O)CC1 (some centres undefined),inactive,,
COc1nc(N)nc2c1ncn2[C@@H]1O[C@H](CO)[C@@H](O)[C@@H]1O,inactive,,
CC(C)(C#N)c1cc(Cn2cncn2)cc(C(C)(C)C#N)c1,inactive,,
CCCCS(=O)(=O)N[C@@H](Cc1ccc(OCCCCC2CCNCC2)cc1)C(=O)O,inactive,,
C#Cc1cccc(Nc2ncnc3cc(OCCOC)c(OCCOC)cc23)c1,,-9.53% (inactive),
COC(=O)C1=C(C)NC(C)=C(C(=O)OC(C)C)C1c1cccc2nonc12 (centres undefined),inactive,,
Cc1nccn1CC1CCc2c(c3ccccc3n2C)C1=O (centres undefined),,0.413% (inactive),
CCC(C)(C)C(=O)O[C@H]1C[C@@H](C)C=C2C=C[C@H](C)[C@H](CC[C@@H]3C[C@@H](O)CC(=O)O3)[C@H]21,inactive,,
CCCC(=O)Nc1ccc(OCC(O)CNC(C)C)c(C(C)=O)c1 (centres undefined),inactive,,
NC12CC3CC(CC(C3)C1)C2,,-9.64% (inactive),
Nc1ncn([C@@H]2O[C@H](CO)[C@@H](O)[C@H]2O)c(=O)n1,inactive,,
CCC(=O)O[C@H]1[C@H](O[C@@H]2[C@@H](C)[C@H](O[C@H]3C[C@@](C)(OC)[C@@H](O)[C@H](C)O3)[C@@H](C)C(=O)O[C@H](CC)[C@@](C)(O)[C@H](O)[C@@H](C)C(=O)[C@H](C)C[C@@]2(C)O)O[C@H](C)C[C@@H]1N(C)C,,1.94% (inactive),
CN(C/C=C/C#CC(C)(C)C)Cc1cccc2ccccc12,inactive,,
CN(C)c1ccc(O)c2c1C[C@H]1C[C@H]3[C@H](N(C)C)C(=O)C(C(N)=O)=C(O)[C@@]3(O)C(=O)C1=C2O,inactive,,
CNS(=O)(=O)CCc1ccc2[nH]cc(C3CCN(C)CC3)c2c1,inactive,,
CCOC(=O)[C@H](CCc1ccccc1)N[C@@H](C)C(=O)N1Cc2cc(OC)c(OC)cc2C[C@H]1C(=O)O,,-6.95% (inactive),
